This note sets out measurements from PubChem BioAssay (Tox21).

Molecules are shown by their SMILES. Where “and” joins values, the source holds several entries; their conditions need not be identical. Equal values may be shown once. Inconclusive results are not listed. Calls of active or inactive are those of the source. The call rests on the fitted dose curve; in most records, active means well fitted cell-killing curve with a large enough effect in the repeat runs; inconclusive means weak or mixed curves; inactive means flat fitted curve, though single readings scatter.
On the % scale 0 is the no-effect control and ±100 the full control effect; potency means the concentration at half of the fitted maximal effect.

The experiment in a line: qHTS RealTime-Glo MT Cell Viability Assay in HepG2 cells - 16 hour (AID 1224885). Further: nearly all actives have a fitted effect of over 50% in size. Particulars: RealTime-Glo luminescence; series mostly up to 76.8 µM; activity change, negative = cytotoxic: at the top concentration. The text has this:
U.S. Tox21 Program National Center for Advancing Translational Sciences [NCATS] NIH Chemical Genomics Center [NCGC] U.S. Environmental Protection Agency [EPA] National Institutes of Environmental Health Sciences [NIEHS] National Toxicology Program [NTP] U.S. Food and Drug Administration [FDA] Tox21 Assay Overview: Measure of cell viability is critical in the cell-base assay. Analysis of cell viability is necessary for the characterization of cell responses to cytotoxic drugs and environmental stress. A RealTime-Glo MT Cell Viability Assay to monitor cell viability in real time of continues cell culture during 40 hours of compound treatment was used to screen Tox21 10K library compounds in HepG2 cells. The RealTime-Glo MT Cell Viability Assay is a nonlytic, homogeneous, bioluminescent method to measure cell viability in real time using a simple, plate-based method. The assay involves adding NanoLuc luciferase and a cell-permeant prosubstrate to cells in culture. Viable cells reduce the proprietary prosubstrate to generate a substrate for NanoLuc luciferase. This substrate diffuses from cells into the surrounding culture medium, where it is rapidly used by the NanoLuc Enzyme to produce a luminescent signal. The signal correlates with the number of viable cells, making the assay well suited for cytotoxicity studies.
Tox21 Assay Protocol Summary: The mixture of HepG2 cell suspension and reagents were dispensed at 600cells/6 ul/well in 1536-well tissue culture treated black solid bottom plates using a Multidrop dispenser. After the assay plates were incubated at a 37 C/5% CO2 incubator for 5 hours, 23 nL of compounds dissolved in DMSO, positive and negative controls was transferred to the assay plate by a pintool work station. The plates were incubated at 37 C for 40 hours. The luminescence intensity were measured at 0h, 8h, 16h, 24h, 32h and 40h time points using ViewLux plate reader during compound treatment.
On the technique in general: qHTS replaces the single test concentration by a dilution series.
For `C[C@@H](NCCCc1cccc(C(F)(F)F)c1)c1cccc2ccccc12`, the Potency was 21.3 µM (active).

As to `CCCCCCCCCCCC(=O)NCCCN(C)C`, the Potency was 49 µM (active).

On to `CSc1ccc(/C=C2/C(C)=C(CC(=O)O)c3cc(F)ccc32)cc1`, for which the “activity change, negative = cytotoxic” value was 9.25% [at 35.3 µM] (inactive).

With `C=C(C)C(=O)OCC[N+](C)(C)C`, the “activity change, negative = cytotoxic” value is 1.36% (inactive).

Consider `CCCCCCCCS(=O)C(C)Cc1ccc2c(c1)OCO2` (stereo not given), for which the “activity change, negative = cytotoxic” value was 0.798% (inactive).

As for `CCCCN(CCCC)c1ccc(C(=O)c2ccccc2C(=O)O)c(O)c1`, the “activity change, negative = cytotoxic” value is -6.29% (inactive).

With `OCCCCCCCCCCCCBr`, the “activity change, negative = cytotoxic” value was 0.485% (inactive).

Regarding `C1CCCC1`, the “activity change, negative = cytotoxic” value was -0.0497% (inactive).

For `CCCCCOC(=O)CCCC`, the “activity change, negative = cytotoxic” value was -1.39% (inactive).

`Nc1ccc2cc(S(=O)(=O)O)cc(O)c2c1N=Nc1ccccc1C(F)(F)F`: the “activity change, negative = cytotoxic” value was -6.94% (inactive).

In the case of `CN(C)c1ccc(SC#N)cc1`, the “activity change, negative = cytotoxic” value was -4.05% (inactive).

As to `C[C@H]1[C@H]2CC[C@H]3[C@@H]4CC=C5C[C@@H](N(C)C)CC[C@]5(C)[C@H]4CC[C@]23CN1C`, the “activity change, negative = cytotoxic” value was -14.1% [at 35.3 µM] (inactive).

On to `CCCCCCOC(=O)c1ccc(O)cc1`, for which the “activity change, negative = cytotoxic” value was -10.8% (inactive).

Take `CCCCCCCCCCCCc1ccc(O)cc1`: the Potency was 43.6 µM (active).

In the case of `C=CC(=O)OCC(CO)(COC(=O)C=C)COC(=O)C=C`, the Potency is 13.9 µM (active) and 11 µM (active).

As to `CCCCC(CC)COC(=O)c1ccccc1C(=O)O` (stereo not given), the “activity change, negative = cytotoxic” value was 5.02% (inactive).

Turning to `O=C(c1ccc(F)cc1)C1CCN(CCn2c(=O)[nH]c3ccccc3c2=O)CC1`, the “activity change, negative = cytotoxic” value was -15.9% [at 35.3 µM] (inactive).

As to `CCN(CC)CCCC(C)Nc1c2ccc(Cl)cc2nc2ccc(OC)cc12` (stereo not given), the Potency was 9.52 µM (active).

Turning to `C[C@]12CCC(=O)C=C1CC[C@@H]1[C@@H]2[C@@H](O)C[C@@]2(C)[C@H]1CC[C@]2(O)C(=O)COC(=O)CCC(=O)O`, the “activity change, negative = cytotoxic” value is 2.17% [at 35.3 µM] (inactive).

For the molecule `CN(C)[C@@H]1C(=O)C(C(N)=O)=C(O)[C@@]2(O)C(=O)C3=C(O)c4c(O)ccc(Cl)c4[C@@H](O)[C@H]3C[C@@H]12`, the “activity change, negative = cytotoxic” value is 0.0369% [at 35.3 µM] (inactive).

Consider `c1ccc(CSCc2ccccc2)cc1`, for which the “activity change, negative = cytotoxic” value was -4% (inactive).

On to `Cc1cccc(N(C)C(=S)Oc2ccc3c(c2)C2CCC3C2)c1` (stereo not given), for which the “activity change, negative = cytotoxic” value is -10.7% [at 35.3 µM] (inactive).

As for `CCCCCCCCCCCC[N+](C)(C)CCCCCCCCCCCC`, the Potency is 8.71 µM (active).

With `CCC(CN)=C(c1ccccc1)c1ccccc1`, the “activity change, negative = cytotoxic” value was -10.9% [at 35.3 µM] (inactive).

Regarding `NNc1nc(-c2ccccc2)cs1`, the “activity change, negative = cytotoxic” value is -13.7% (inactive).

On to `CSc1cnc(C)cn1`, for which the “activity change, negative = cytotoxic” value is -0.665% [at 200 µM] (inactive).

For `CCCCCCCC(=O)[O-].CCCCCCCC(=O)[O-].[Zn+2]`, the “activity change, negative = cytotoxic” value is 2.93% [at 35.3 µM] (inactive).

`O=c1[nH]cnc2nc[nH]c12`: the “activity change, negative = cytotoxic” value is -1.3% [at 35.3 µM] (inactive).

In the case of `Cc1onc(-c2c(Cl)cccc2Cl)c1C(=O)N[C@@H]1C(=O)N2[C@@H]1SC(C)(C)[C@@H]2C(=O)O`, the “activity change, negative = cytotoxic” value was -0.0606% [at 35.3 µM] (inactive).

For `CC1(C)CCC(C)(C)c2cc(C(=O)Nc3ccc(C(=O)O)cc3)ccc21`, the “activity change, negative = cytotoxic” value was -3.03% (inactive).

`CC(C)c1ccc2c(c1)CC[C@H]1[C@](C)(CN)CCC[C@]21C`: the Potency was 17.4 µM (active).

Take `COCCCC/C(=N\OCCN)c1ccc(C(F)(F)F)cc1`: the “activity change, negative = cytotoxic” value was -15.6% [at 35.3 µM] (inactive).

As for `Cc1cccc2c1cc1ccc3cccc4ccc2c1c34`, the “activity change, negative = cytotoxic” value was 1.24% (inactive).

On to `CC(C)n1nc(-c2cc3cc(O)ccc3[nH]2)c2c(N)ncnc21`, for which the “activity change, negative = cytotoxic” value was -20.6% [at 35.3 µM] (inactive).

On to `Cc1cc(CCN2CCN(c3nsc4ccccc34)CC2)cc2c1NC(=O)CC2(C)C`, for which the Potency was 54.9 µM (active).

As for `CCCCCOc1ccccc1/C(=C\SC)n1ccnc1`, the “activity change, negative = cytotoxic” value is -13.2% [at 35.3 µM] (inactive).

Regarding `CC(=O)OCC(C)OC(C)=O` (stereo not given), the “activity change, negative = cytotoxic” value was -0.0487% (inactive).

`CCC(N)(CO)CO`: the “activity change, negative = cytotoxic” value is -2.68% (inactive).

As for `O=C(c1ccc(O)cc1O)c1ccc(O)cc1O`, the Potency result was “inactive”.

As to `Clc1ccc(C(Cn2ccnc2)OCc2ccc(Sc3ccccc3)cc2)c(Cl)c1` (stereo not given), the “activity change, negative = cytotoxic” value was -0.136% [at 35.3 µM] (inactive).
